According to the supplement of paper PMC11732987, “Enantioselective OTUD7B fragment discovery through chemoproteomics screening and high-throughput optimisation” (Communications Chemistry, 2025):

Assays:
Test in all cases: log2 ratio of Biotin-Ahx-Ub-VS probe labelling (fragment/DMSO); higher = less target engagement (more negative = stronger competition), active = hit call of the paper (q ≤ 0.05, log2 ratio ≤ -1)
Conditions in all cases: compound concentration: 200 uM; treatment time: 3 h
USP42 = target: T1, USP42 (UniProt Q9H9J4)
T1 sequence (whole entry): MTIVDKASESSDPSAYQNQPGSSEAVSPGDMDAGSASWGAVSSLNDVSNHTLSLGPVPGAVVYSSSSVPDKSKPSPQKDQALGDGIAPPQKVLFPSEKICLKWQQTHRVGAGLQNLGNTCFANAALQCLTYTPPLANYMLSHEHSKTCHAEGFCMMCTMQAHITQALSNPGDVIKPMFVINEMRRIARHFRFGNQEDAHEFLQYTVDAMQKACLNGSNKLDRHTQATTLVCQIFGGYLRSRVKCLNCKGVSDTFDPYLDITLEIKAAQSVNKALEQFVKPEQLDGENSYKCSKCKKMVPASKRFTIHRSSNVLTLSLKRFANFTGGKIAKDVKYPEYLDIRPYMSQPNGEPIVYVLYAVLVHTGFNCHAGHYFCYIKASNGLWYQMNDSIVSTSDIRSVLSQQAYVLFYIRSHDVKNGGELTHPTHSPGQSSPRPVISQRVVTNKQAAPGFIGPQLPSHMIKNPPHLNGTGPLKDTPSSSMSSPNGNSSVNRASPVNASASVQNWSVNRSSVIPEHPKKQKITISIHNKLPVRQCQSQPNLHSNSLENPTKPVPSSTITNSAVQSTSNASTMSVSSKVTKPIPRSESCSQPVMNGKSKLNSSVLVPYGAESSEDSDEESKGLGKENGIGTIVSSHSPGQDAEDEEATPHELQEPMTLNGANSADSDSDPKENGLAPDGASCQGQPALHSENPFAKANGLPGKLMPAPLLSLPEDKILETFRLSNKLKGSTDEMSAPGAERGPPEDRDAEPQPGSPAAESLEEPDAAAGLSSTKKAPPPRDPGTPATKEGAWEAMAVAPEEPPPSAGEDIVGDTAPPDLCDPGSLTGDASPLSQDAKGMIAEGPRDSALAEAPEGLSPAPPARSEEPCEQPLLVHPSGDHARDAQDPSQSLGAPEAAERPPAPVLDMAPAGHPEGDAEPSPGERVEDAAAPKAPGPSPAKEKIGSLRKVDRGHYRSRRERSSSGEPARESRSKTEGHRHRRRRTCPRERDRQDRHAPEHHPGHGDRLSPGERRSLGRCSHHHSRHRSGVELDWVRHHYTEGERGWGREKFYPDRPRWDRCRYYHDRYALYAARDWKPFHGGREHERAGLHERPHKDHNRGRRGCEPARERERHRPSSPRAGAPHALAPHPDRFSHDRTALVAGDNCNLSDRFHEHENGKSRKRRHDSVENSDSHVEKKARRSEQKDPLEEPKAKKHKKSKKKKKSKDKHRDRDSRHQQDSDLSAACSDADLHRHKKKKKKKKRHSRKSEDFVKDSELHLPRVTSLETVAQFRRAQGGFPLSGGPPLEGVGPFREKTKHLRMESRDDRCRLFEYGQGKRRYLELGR
How it was run: (§1)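 HEK293T lysate (495 µg per sample, in Tris/CHAPS/IGEPAL buffer with protease inhibitors) was treated in triplicate with fragment at 200 µM or with DMSO for 3 h. It was then treated with Biotin-Ahx-Ub-VS (0.5 µM final) for 1 h. Labelled DUBs were NeutrAvidin-enriched, digested with LysC and trypsin, and run by diaPASEF LC-MS/MS. Spectronaut label-free quantities were global-median-normalised. Values are average log2 ratios fragment/DMSO by unpaired t-test, using proteins with ≥2 unique peptides.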

USP46 = USP46 (UniProt P62068)
How it was run: as §1

USP47 = target: T2, USP47 (UniProt Q96K76)
T2 sequence (whole entry): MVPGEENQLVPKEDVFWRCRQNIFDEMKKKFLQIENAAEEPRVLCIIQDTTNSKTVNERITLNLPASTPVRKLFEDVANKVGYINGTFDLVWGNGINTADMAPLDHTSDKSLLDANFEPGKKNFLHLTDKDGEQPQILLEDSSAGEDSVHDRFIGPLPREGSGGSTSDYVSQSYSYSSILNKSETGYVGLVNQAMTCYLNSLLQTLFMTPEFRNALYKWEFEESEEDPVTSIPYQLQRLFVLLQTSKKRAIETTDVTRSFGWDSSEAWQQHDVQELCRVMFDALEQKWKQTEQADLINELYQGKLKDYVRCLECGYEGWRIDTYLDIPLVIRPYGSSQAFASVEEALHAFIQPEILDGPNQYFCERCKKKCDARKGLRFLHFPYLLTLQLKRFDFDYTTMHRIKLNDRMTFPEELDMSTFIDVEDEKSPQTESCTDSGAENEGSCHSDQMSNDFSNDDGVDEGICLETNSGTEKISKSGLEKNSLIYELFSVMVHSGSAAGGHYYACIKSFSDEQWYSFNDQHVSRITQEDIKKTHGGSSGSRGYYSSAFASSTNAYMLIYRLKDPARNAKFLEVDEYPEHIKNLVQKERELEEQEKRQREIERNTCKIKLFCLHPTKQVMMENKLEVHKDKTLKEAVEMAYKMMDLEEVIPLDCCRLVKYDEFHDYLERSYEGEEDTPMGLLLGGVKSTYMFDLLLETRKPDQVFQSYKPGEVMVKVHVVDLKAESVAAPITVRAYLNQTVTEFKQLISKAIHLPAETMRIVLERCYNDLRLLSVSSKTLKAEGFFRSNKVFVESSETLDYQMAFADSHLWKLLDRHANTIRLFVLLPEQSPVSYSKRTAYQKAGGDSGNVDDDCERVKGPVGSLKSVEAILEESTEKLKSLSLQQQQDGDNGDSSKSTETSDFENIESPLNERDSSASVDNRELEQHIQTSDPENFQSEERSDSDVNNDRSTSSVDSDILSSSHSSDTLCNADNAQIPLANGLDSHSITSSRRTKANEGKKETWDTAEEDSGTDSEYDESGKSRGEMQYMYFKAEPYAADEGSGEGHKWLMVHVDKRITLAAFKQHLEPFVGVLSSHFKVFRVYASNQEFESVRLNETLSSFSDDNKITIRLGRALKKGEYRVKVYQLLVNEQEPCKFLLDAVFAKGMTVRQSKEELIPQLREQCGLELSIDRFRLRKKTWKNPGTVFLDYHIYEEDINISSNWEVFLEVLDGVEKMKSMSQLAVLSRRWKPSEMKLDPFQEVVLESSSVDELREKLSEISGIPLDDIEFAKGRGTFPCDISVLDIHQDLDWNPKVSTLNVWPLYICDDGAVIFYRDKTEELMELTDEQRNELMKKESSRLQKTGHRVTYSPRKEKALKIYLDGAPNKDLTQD
How it was run: as §1

USP48 = target: T3, USP48 (UniProt Q86UV5)
T3 sequence (whole entry): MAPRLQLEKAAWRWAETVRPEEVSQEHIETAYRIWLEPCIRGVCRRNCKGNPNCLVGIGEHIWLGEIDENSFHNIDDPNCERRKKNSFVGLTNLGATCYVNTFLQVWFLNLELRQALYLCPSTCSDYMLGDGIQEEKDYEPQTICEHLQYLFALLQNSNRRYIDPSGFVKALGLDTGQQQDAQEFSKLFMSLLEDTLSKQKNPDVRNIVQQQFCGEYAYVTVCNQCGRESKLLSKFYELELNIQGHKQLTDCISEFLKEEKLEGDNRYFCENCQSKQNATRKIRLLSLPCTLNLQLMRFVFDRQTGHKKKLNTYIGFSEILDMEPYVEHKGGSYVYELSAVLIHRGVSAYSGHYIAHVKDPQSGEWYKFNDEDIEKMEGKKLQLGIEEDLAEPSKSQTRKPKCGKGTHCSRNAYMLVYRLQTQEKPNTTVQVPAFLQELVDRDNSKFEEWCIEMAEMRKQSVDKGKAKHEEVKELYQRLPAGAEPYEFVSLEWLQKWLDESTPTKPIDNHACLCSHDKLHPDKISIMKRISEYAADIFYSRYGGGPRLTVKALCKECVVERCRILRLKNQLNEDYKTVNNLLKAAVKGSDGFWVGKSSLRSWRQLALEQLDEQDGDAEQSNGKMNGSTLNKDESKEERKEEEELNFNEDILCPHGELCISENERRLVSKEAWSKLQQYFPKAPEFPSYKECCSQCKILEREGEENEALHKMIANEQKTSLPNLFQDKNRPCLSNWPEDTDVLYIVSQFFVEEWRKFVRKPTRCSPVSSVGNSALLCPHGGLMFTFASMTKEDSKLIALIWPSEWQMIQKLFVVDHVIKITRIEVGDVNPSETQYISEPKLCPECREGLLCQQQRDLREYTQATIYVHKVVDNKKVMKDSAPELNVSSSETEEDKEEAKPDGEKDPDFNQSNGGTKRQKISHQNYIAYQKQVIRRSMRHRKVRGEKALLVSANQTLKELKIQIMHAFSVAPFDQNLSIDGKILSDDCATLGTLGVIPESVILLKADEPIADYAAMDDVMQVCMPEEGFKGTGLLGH
How it was run: as §1

USP5 = target: T4, USP5 (UniProt P45974)
T4 sequence (whole entry): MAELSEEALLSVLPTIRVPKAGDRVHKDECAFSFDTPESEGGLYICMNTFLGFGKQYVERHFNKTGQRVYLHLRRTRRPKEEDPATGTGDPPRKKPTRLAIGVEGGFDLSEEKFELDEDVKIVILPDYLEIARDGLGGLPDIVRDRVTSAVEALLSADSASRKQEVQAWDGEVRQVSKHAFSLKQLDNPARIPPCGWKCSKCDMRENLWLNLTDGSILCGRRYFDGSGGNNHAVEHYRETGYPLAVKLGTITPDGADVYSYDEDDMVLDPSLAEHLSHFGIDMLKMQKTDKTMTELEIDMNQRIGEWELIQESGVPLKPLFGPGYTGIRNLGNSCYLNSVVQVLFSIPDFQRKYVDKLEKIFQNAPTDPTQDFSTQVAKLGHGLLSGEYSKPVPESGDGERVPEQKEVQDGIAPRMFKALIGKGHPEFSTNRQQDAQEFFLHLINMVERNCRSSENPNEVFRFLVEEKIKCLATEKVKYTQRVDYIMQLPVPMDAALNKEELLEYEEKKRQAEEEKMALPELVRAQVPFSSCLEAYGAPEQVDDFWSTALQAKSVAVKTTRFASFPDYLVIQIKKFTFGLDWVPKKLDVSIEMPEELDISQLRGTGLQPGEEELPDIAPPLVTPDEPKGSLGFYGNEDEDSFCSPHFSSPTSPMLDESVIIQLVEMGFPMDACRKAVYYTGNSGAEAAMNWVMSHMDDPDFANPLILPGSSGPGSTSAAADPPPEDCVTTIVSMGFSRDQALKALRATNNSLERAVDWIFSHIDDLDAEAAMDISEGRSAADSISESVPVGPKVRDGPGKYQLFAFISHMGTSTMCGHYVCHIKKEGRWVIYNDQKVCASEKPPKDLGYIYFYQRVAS
How it was run: as §1

USP54 = USP54 (UniProt Q70EL1)
How it was run: as §1

USP7 = USP7 (UniProt Q93009)
How it was run: as §1

USP8 = target: T5, USP8 (UniProt P40818)
T5 sequence (whole entry): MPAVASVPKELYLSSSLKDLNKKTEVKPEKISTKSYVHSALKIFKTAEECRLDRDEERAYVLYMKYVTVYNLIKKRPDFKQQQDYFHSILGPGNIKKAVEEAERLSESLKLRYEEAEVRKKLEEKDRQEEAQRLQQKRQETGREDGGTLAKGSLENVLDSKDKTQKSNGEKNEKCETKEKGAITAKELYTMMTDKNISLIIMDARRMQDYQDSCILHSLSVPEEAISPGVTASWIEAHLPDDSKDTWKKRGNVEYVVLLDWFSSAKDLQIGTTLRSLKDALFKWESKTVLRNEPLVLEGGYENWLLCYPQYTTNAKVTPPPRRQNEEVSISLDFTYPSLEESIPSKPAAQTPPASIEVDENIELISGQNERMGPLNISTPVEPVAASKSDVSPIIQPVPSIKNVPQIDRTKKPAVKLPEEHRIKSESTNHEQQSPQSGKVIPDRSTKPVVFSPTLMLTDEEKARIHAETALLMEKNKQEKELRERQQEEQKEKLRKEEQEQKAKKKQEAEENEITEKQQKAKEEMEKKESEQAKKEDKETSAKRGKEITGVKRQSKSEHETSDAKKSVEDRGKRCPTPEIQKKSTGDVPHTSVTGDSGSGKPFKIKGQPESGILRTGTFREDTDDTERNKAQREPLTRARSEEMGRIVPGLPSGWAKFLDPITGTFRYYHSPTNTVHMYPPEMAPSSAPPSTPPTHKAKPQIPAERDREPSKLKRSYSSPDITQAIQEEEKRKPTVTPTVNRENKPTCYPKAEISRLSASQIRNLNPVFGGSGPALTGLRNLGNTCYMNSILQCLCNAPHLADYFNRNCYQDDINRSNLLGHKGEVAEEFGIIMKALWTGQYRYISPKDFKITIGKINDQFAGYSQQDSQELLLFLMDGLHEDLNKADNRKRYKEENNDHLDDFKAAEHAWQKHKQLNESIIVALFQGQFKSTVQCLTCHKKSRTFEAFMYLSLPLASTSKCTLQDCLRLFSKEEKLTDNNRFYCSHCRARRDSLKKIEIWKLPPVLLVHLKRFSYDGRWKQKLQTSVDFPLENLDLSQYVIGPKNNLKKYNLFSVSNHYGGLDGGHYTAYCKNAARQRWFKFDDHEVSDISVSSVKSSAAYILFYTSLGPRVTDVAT
How it was run: as §1

Measured: log2 ratio of Biotin-Ahx-Ub-VS probe labelling

Chain of USP7 (Q93009 whole entry, looked up): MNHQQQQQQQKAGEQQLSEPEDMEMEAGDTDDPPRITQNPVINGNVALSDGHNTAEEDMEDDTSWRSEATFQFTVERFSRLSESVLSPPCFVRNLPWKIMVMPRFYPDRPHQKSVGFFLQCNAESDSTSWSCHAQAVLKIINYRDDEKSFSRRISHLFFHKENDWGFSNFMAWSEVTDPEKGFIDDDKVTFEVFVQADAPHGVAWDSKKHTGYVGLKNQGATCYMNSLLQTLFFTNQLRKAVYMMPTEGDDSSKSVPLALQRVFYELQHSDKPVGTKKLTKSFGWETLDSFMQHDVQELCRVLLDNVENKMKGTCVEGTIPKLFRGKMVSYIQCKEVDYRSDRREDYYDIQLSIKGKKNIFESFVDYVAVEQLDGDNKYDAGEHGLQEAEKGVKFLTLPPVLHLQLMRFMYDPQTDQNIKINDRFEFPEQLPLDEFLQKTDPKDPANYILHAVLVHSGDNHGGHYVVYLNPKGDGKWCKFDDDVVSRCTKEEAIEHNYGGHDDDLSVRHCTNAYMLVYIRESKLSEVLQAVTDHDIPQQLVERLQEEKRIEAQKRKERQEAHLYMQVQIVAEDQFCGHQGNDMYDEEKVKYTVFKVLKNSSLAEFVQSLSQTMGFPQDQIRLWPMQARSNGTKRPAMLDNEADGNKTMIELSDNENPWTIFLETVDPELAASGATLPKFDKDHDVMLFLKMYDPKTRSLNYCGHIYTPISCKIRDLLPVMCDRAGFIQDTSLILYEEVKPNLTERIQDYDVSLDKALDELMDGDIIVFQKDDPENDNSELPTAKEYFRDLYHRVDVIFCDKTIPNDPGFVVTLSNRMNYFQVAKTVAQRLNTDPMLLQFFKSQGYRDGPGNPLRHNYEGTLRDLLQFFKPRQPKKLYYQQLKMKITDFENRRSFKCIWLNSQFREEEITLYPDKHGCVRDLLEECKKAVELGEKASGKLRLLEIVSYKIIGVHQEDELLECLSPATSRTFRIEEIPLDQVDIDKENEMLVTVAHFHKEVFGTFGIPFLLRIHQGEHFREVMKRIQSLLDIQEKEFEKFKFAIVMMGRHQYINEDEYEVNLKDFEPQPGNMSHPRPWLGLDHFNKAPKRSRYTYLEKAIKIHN
Chain of USP54 (Q70EL1 whole entry): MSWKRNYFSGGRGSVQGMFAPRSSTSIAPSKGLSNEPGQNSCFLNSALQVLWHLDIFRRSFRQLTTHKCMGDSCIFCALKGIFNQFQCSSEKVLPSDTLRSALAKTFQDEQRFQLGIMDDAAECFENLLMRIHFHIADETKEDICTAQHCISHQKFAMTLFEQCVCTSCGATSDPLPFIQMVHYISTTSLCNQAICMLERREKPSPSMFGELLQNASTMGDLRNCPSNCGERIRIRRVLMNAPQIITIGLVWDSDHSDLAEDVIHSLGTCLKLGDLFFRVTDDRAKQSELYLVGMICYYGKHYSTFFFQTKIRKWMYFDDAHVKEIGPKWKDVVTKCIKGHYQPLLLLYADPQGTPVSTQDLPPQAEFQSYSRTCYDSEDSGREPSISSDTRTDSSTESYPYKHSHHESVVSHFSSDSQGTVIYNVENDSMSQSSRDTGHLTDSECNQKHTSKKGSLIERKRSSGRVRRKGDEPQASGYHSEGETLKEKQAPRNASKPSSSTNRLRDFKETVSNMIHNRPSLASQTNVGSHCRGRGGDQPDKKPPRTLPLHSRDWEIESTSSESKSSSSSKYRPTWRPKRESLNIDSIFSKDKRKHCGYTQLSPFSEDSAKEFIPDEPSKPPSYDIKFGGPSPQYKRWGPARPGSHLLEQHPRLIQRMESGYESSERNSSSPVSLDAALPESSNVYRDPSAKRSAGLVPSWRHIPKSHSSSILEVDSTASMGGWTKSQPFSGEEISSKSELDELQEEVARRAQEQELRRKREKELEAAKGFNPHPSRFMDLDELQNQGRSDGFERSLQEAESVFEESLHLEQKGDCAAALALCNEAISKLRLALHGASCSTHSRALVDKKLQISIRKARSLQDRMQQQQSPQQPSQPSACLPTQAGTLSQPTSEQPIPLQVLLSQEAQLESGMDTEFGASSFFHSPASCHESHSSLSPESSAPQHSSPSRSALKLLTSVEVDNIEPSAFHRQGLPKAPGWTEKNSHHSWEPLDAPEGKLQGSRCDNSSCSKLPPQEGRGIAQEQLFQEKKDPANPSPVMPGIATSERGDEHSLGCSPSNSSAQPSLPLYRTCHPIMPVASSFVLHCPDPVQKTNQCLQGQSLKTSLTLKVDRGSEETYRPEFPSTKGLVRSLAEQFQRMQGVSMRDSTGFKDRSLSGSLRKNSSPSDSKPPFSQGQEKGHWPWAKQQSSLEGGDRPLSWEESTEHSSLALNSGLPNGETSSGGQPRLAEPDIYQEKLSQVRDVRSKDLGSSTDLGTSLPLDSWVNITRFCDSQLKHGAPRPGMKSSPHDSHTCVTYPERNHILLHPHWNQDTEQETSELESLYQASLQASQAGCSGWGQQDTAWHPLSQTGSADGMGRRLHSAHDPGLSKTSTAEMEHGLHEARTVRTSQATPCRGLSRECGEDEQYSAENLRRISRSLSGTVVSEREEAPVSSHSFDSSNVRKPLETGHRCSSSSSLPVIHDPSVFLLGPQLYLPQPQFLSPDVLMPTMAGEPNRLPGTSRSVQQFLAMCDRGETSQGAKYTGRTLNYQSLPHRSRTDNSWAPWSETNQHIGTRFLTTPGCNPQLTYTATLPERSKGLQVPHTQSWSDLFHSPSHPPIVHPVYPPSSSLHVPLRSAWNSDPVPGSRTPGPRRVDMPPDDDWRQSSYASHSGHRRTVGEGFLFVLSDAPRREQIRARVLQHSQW
Chain of USP46 (P62068 whole entry): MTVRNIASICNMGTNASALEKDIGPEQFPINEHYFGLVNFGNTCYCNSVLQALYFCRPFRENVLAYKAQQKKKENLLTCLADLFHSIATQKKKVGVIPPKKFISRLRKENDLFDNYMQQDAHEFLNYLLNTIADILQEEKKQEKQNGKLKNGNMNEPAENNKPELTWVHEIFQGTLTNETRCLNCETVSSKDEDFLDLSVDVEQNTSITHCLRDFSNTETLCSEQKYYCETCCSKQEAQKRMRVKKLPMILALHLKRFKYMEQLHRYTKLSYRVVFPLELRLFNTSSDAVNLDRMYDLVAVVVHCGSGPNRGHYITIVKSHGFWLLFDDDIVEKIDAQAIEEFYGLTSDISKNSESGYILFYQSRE

Cc1ccccc1OCC(=O)N1CCN(C(=O)CCl)CC1
active: USP47 -1.19
inactive: USP42 0.258 | USP46 -0.329 | USP48 -0.356 | USP5 0.0461 | USP54 -0.923 | USP7 -0.701 | USP8 0.0472
